# Among all 300,000 compounds or so, about 1,000 (0.33%) were called active. For the sample, actives were picked, then their nearest neighbours and some compounds at random. Values without a mark were called inactive. Cut-off read from the data, not from the text of the source: active = inhibition above about 28%; inactive = the rest.
# Tested on: EBNA-1 (Epstein-Barr virus nuclear antigen 1), Human herpesvirus 4
# Test: blockers of EBV EBNA-1 binding to DNA – biochemical, fluorescence polarization, primary screen (AID 1950)
# Details: EBNA-1 DNA binding, at 14.8 µM, active compounds read high
row,Compound,inhibition
1,C/C(=N\N=C(N)N)c1ccc(Cl)cc1,39.1% (active)
2,COc1ccc(NC2CCCN(C(=O)c3ccncc3)C2)cc1 (stereo not drawn),5.52%
3,Cc1cc(C)cc(NC(=O)NCc2ccccn2)c1,-7.86%
4,COCCNc1cc(-c2ccccc2)nc2cc(-c3cccc(F)c3)nn12,-2.12%
5,Cc1cc(=O)oc2cc(OCC(=O)Nc3nnc(C4CC4)s3)ccc12,7.9%
6,COc1ccc(C(=O)Nc2ccccc2C(=O)N/N=C/c2ccc(O)c(OC)c2)cc1,6.06%
7,CN1CCC(=NNC(=O)CN(c2cccc(Cl)c2)S(C)(=O)=O)CC1,-1.28%
8,O=C(Nc1cccc(O)c1)c1ccc(C(=O)c2ccccc2)o1,10.1%
9,CCc1ccccc1OCC(=O)Nc1ccc2c(c1)OCCO2,-5.94%
10,CC(=O)Nc1ccc(S(=O)(=O)NCC(=O)OCc2cc(=O)oc3ccc4ccccc4c23)cc1,35.2% (active)
11,C/C(=N\OCC(=O)O)c1ccc(Cl)cc1,8.77%
12,CCOc1ccc(C(=O)Nc2ccncc2)cc1,-2.27%
13,CCOc1ccc(-c2cn(S(=O)(=O)c3cccc4nsnc34)nc2N)cc1,3.63%
14,CCOc1ccc(OCC)c(NC(=O)C(NS(=O)(=O)c2ccc3c(c2)oc(=O)n3C)C(C)C)c1 (stereo not drawn),38% (active)
15,CCC(=O)Nc1ccc(C(=O)Nc2ccc3c(c2)C(=O)N(CC2CCCO2)C3=O)cc1 (stereo not drawn),57.9% (active)
16,Cc1ccc(NS(=O)(=O)c2ccc3c(c2)n(C)c(=O)c(=O)n3C)c(C)c1,-9.29%
17,O=C(N/N=C/c1ccc(O)cc1)/C(=C/c1ccc([N+](=O)[O-])cc1)NC(=O)c1ccccc1,11.3%

row,Compound,inhibition
1,NC(=O)C(Cc1ccccc1)NC(=O)C12CC3CC(CC(C3)C1)C2 (stereo not drawn),3.55%
2,Cc1cc2nc3n(c2cc1C)CC1CC(C(=O)NCCC(C)C)N(C)C31 (stereo not drawn),-5.15%
3,CN1CCN(CC(=O)C23CC4CC(CC(C4)C2)C3)CC1,-0.65%
4,CC(=O)Nc1ccc(NC(=S)NC(=O)c2ccc([N+](=O)[O-])c(C)c2)cc1,-0.91%
5,COc1ccc(Cc2nnc(NC(=O)c3ccc(OC)cc3OC)s2)cc1,-11.6%
6,COc1cccc(-n2c(SCC(=O)c3c[nH]c4ccccc34)nc3ccccc3c2=O)c1,46.8% (active)
7,O=c1o[nH]c(-c2ccccc2)c1N=Nc1c(F)cccc1Cl,-1.23%
8,Nc1nc(SCC(=O)Nc2ccc(Cl)cc2C(F)(F)F)n[nH]1,-6.65%
9,COc1cc(NC(=O)CN(C)S(=O)(=O)c2ccc3nc(C)sc3c2)cc(OC)c1,1.78%
10,O=C(NNC(=O)c1cc2c(s1)CCCC2)c1ccccc1,6.96%
11,COc1cccc(N2CC(C(=O)Nc3c(C)cccc3C)CC2=O)c1 (stereo not drawn),-0.66%
12,CCCCNC(=O)C1(O)c2ccccc2NC(=O)N1c1ccc(Cl)cc1 (stereo not drawn),-19.8%
13,CC(C)c1nnc(NC(=O)CCC(=O)N2CCN(c3cccc(Cl)c3)CC2)s1,-2.44%
14,O=C(Cc1ccccc1)Nc1cccc(NC(=O)c2ccccc2)c1,-12.9%
15,CCCCNC(=O)c1onc(CSc2cccc(OC)c2)c1C(=O)O,8.58%
16,CC1=NCCN1S(=O)(=O)c1cccc([N+](=O)[O-])c1,-6.19%

# — PubChem BioAssay AID1950 (The Scripps Research Institute Molecular Screening Center, 2009)
